This is part of a sample that, as a whole, favours compounds with a hit. Of some 83,000 tested, about 20% had one in any assay.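 In brief: 96-well plates, 48 h treatment, single concentration, percent growth endpoint.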 Unmarked numbers belong to inactive results. Calls of active or inactive are those of the source. The calls were made as follows: active = growth percent below 10; inactive = the rest.

Holding throughout (test): NCI-60 one-dose screen, 48 h (100 = growth as untreated, 0 = no growth, -100 = all killed)
Conditions in all cases: 10 µM unless noted

Assay [1] has as its system DU-145 prostate.
For assay [2], the system named is K-562 leukemia.
Assay [3] concerns MALME-3M melanoma.
Assay [4] concerns MDA-MB-231 breast.
In assay [5] the test system is RXF 393 renal.
Assay [6] concerns SF-268 CNS.
Assay [7] deals with SF-295 CNS.
Assay [8] deals with SF-539 CNS.
Assay [9] relates to UACC-257 melanoma.
The subject of assay [10] is M14 melanoma.
The test system of assay [11] is HCT-15 colon.
The test system of assay [12] is HT29 colon.
For assay [13], the system named is SNB-75 CNS.
Assay [14] deals with SNB-19 CNS.
For assay [15], the system named is U251 CNS.
The test system of assay [16] is PC-3 prostate.
The subject of assay [17] is SK-MEL-5 melanoma.
For assay [18], the system named is UACC-62 melanoma.
Assay [19] concerns LOX IMVI melanoma.
Assay [20] concerns SK-MEL-28 melanoma.

For the compound `O=C1c2ccccc2C(=O)C1c1ccc(Br)cc1`, the growth is 118% in [1]; 104% in assay [2]; 88.8% in assay [3]; 89.4% in assay [4]; 121% in [5]; 113% in [6]. Moreover, the growth was 90.5% in [7]; 104% in assay [8]; 110% in assay [9]; 109% in assay [10]; 92.7% in [11]; 101% in assay [12]. Moreover, the growth in assay [13] is 65%; in [14], 104%; in assay [15] it was 95.8%; in assay [16], 97.9%; in assay [17] it was 107%; in assay [18] it was 98.3%. Further, the growth in assay [19] was 88.9%; in assay [20], 98%.
As for `CCCCNc1nnc2n(Cc3ccccc3)c(=O)c3c4c(sc3n12)CCCC4`, the growth in assay [1] is 38.3%; in [2], 41.2%; in [3], 40.3%; in [4], 54.9%; in [5] it was 63.2%; in assay [6], 63.6%. Further, the growth in [7] is 48.4%; in assay [8], 47.1%; in assay [9], 54.1%; in assay [10] it was 56.3%; in [11], 30.5%; in assay [12], 24.8%. Further, the growth in [13] was 66.4%; in assay [14] it was 56.5%; in assay [15] it was 48.5%; in assay [16], 42.7%; in [17], 27.7%; in assay [18] it was 32.5%. Further, the figures for the growth in assay [19] and in assay [20] were 30.2% and 60.7%, respectively.
In the case of `Cc1ccc(-c2nc(/C=C3/C(=O)Nc4ccc(F)cc43)c3ccccn23)cc1`, the growth is -23.1% (active) in assay [1]; 93.7% in assay [2]; 75.8% in assay [3]; 91% in assay [4]; 63.5% in assay [5]; 75.6% in [6]. Also, the growth in assay [7] is 76%; in [8], 82.3%; in [9] it was 95.5%; in assay [10], 98.8%; in assay [11] it was -3.43% (active); in assay [12] it was 17.2%. For the same compound, the growth in assay [13] is 92.2%; in assay [14] it was 95%; in [15], 64.3%; in assay [16], 68.1%; in assay [17] it was 86.7%; in [18], 74.7%. The growth was 63.8% in [19] and 103% in assay [20].
On to `COc1ccccc1C(=O)Nc1cccc(NC(=O)c2ccoc2C)c1`, for which the growth was 53.3% in assay [1]; 8.76% (active) in assay [2]; 60.4% in assay [3]; 59.4% in [4]; 50.1% in [5]; 48.2% in assay [6]. The growth is 29.8% in assay [7]; 27.2% in assay [8]; 33.3% in [9]; 13.1% in assay [10]; 28.7% in [11]; 6.04% (active) in [12]. Further, the growth in [13] was 19.3%; in [14], 30.4%; in assay [15], 21.9%; in assay [16] it was 30.5%; in assay [17] it was 20.5%; in assay [18] it was 29.7%. The growth in assay [19] was 37.3%; in [20], 60.1%.
With `COc1ccc(/C=C/C(c2cc(OC)c(OC)c(OC)c2)n2cncn2)cc1` (stereo not given), the growth is 61.2% in assay [1]; 17.7% in assay [2]; 61.3% in assay [3]; 50.1% in [4]; 46.5% in assay [5]; 57.1% in assay [6]. Further, the growth in assay [7] was 22.5%; in assay [8] it was 56.5%; in assay [9] it was 46.4%; in assay [10] it was 17.9%; in [11], 31.1%; in assay [12] it was 4.96% (active). Moreover, the growth in assay [13] is 51.3%; in assay [14], 49%; in assay [15], 31.8%; in [16], 31.2%; in [17], 33%; in assay [18], 33.8%. Further, the growth in assay [19] is 50%; in assay [20] it was 62.6%.
Regarding `COc1cccc(/C=N/NC(=O)c2ccccc2N2CCCC2)c1O`, the growth in [1] is 68%; in assay [2], 13.6%; in assay [3], 75.7%; in [4], 47.8%; in assay [5], 63.8%; in assay [6] it was 38.8%. The growth was 86.2% in [7]; 61.8% in [8]; -29.8% (active) in assay [9]; 48.5% in assay [10]; 19.4% in [11]; 69.3% in assay [12]. In addition, the growth is 67.4% in assay [13]; 65.8% in assay [14]; 46.7% in assay [15]; 72% in assay [16]; 58.4% in [17]; 42.5% in assay [18]. The growth in [19] is 25.4%; in assay [20], 72.1%.
As for `COc1cc(OC)c(/C=C/C(=O)c2c(O)cc(OC)c(C3CCN(C)CC3)c2OC)c(OC)c1`, the growth in [1] is -36.2% (active); in assay [2], 9.67% (active); in [3], -92.2% (active); in assay [4] it was -68.1% (active); in assay [5], -75.1% (active); in [6], -70.9% (active). Also, the growth in [7] is -79.9% (active); in [8], -91.4% (active); in assay [9] it was -81.7% (active); in assay [10], -92.7% (active); in [11] it was -58.1% (active); in assay [12] it was -73.4% (active). Besides, the growth was -8.19% (active) in [13]; -55.9% (active) in [14]; -85.6% (active) in assay [15]; -16.1% (active) in [16]; -99% (active) in assay [17]; -83.9% (active) in assay [18]. In addition, the growth in assay [19] is -93.3% (active); in assay [20] it was -100% (active).
With `COc1ccc2nc(Cl)c(/C=C3\CC(c4ccccc4)=NN(c4ccccc4)C3=O)cc2c1`, the growth is 76.8% in [1]; 83.9% in [2]; 45.2% in assay [3]; 51.7% in [4]; 10.9% in assay [5]; 51.9% in assay [6]. The growth is 62.6% in [7]; 13.1% in assay [8]; 75.2% in assay [9]; 94.1% in assay [10]; 84.5% in assay [11]; 82.5% in assay [12]. Further, the growth is 19.8% in [13]; 20.3% in assay [14]; 55.6% in assay [15]; 66.1% in assay [16]; 78.2% in [17]; 71.8% in [18]. Also, the growth was 78.3% in [19] and 85.8% in assay [20].

(Values after PubChem BioAssay (NCI).)
